Hits are enriched below; roughly 4% of the tested compounds scored in any of these assays.
KKLEB tox = CF airway cell cytotoxicity counter-screen. KKLEB CF airway cells viability, ATPlite luminescence, overnight; active compounds read low; cells stimulated with P. aeruginosa culture filtrate. activity change (cytotoxicity), % at 5 µM. 360,000 tested, 0.36% active. AID 602141;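 active = corrected activity change at or below -50% at 5 µM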
TROY NFkB inh = inhibitors of TROY-dependent NF-kB signaling; Q293 LMP1-TROYcd NF-kB luciferase reporter, 4 h; inhibition, % at 10 µM; 360,000 tested, 0.98% active; AID 1347056;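 active = compounds whose plate-normalised and pattern-corrected inhibition of the luciferase reporter signal at the single screening dose is 50% or more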
Peg3 promoter = reduces Peg3 promoter-driven luciferase expression in HeLa; HeLa PEG-Prom luciferase reporter, luminescence, overnight; inhibition, % at 20 µM; 360,000 tested, 1.7% active;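 active = inhibition of at least 50% at 20 µM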
HIF-2a inh = blocks HIF-2a reporter activity; 786-0 RCC cells HIF-2a reporter, luciferase luminescence, overnight; inhibition, % at 18.8 µM; 360,000 tested, 0.72% active; AID 624352;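 active = inhibition of the luminescence signal of 40% or more relative to plate controls, in a single-dose primary screen at 18.75 µM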
TWEAK-Fn14 inh = TWEAK-Fn14 signaling inhibition. inhibition, % at 10 µM. AID 1159606. 360,000 tested, 2% active. TWEAK-stimulated Fn14 reporter cells, luciferase luminescence, 8 h; in the data active = inhibition above about 50%
CF NFkB inh = cystic fibrosis NF-kB activation inhibition; 360,000 tested, 0.86% active; KKLEB NF-kB-GFP reporter, PAF-induced, GFP fluorescence overnight; inhibition, % at 5 µM;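 active = at least 50% inhibition at 5 µM, scaled per plate between neutral and stimulator controls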;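 note: PAF is a Pseudomonas aeruginosa culture filtrate used as stimulus; plate controls were PAF-stimulated DMSO wells for no effect and unstimulated DMSO wells for full effect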
CF NFkB inh conf = confirmation of cystic fibrosis induced NF-kB inhibitors. shares compounds with CF NFkB inh. KKLEB CF airway cells, PAF-induced NF-kB-GFP fluorescence, overnight. inhibition, % at 5 µM. 1,300 tested, 64% active. AID 602472; in the data active = inhibition above about 40%;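 note: stimulus PAF is a Pseudomonas aeruginosa filtrate and not platelet activating factor; plate controls were DMSO wells with stimulus for no effect and unstimulated DMSO wells for full effect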
* hit, by the source's call; . = no result given.

SMILES	KKLEB tox	TROY NFkB inh	Peg3 promoter	HIF-2a inh	TWEAK-Fn14 inh	CF NFkB inh	CF NFkB inh conf
CN(C)CCCNC(=O)c1cc2sc3ccccc3c2s1	-16.2	-41.3	11.4	-34.4	-29.5	12.3	.
O=S(=O)(Nc1ccc(Cl)cc1NS(=O)(=O)c1ccccc1)c1ccccc1	22.5	50.6*	47.4	17.1	-3.8	54.8*	51.4*
O=C(NCCCSc1ccccc1)c1cc(Cl)ccc1O	-39.1	37.3	36.5	-22.3	55.4*	57.5*	75.5*
Cc1ccnc(Nc2nc(-c3sc(C)nc3C)cs2)c1	-17.2	37.5	4.0	-396.0	84.4*	55.2*	91.2*
COc1ccc2oc(C(=O)N3CCN(C(c4ccccc4)c4ccccc4)CC3)c(C)c2c1	-7.6	12.9	19.0	23.9	8.8	27.3	.
COC(=O)c1c(C)n(-c2ccc(OC)cc2)c2ccc(O)cc12	-2.8	39.3	36.3	27.9	52.1*	57.6*	84.0*
O=C(NC1CCCCC1)C(c1ccccc1)N(C(=O)c1cccs1)c1ccc2c(c1)OCO2 (stereo not drawn)	-9.0	-11.8	12.4	0.2	1.2	15.3	.
CCc1nc(SCC(=O)c2ccc3c(c2)OCCO3)c2ccccc2n1	-8.8	-4.4	-3.9	-61.1	-94.9	16.7	.
COc1cc(C(=O)N/N=C/c2coc3ccc(Cl)cc3c2=O)ccc1O	-14.8	24.7	0.4	19.4	42.5	61.4*	38.7
Cc1ccc(NC(=O)CCS(=O)(=O)c2cccc3nonc23)c(Br)c1	6.6	-6.5	-6.8	-3.6	-13.5	6.2	.
CC1(C)OC2CC3C4CCC5=CC(=O)C=CC5(C)C4(F)C(O)CC3(C)C2(C(=O)CO)O1 (stereo not drawn)	13.1	18.1	-3.1	22.4	2.7	66.6*	9.2
CCOC(=O)C1CCN(c2cc3c(cc2NC(=O)c2ccc(OC)c(OC)c2)n(C)c(=O)n3C)CC1	9.3	-11.6	45.4	-9.0	10.7	54.4*	23.2
O=C(CCN1C(=O)/C(=C/c2ccccc2F)SC1=S)Nc1ccccn1	-19.1	-28.2	-9.0	11.6	10.1	21.6	.
CC1(C)OC2CC3C4CC(F)C5=CC(=O)C=CC5(C)C4(F)C(O)CC3(C)C2(C(=O)CO)O1 (stereo not drawn)	40.1	6.2	-7.0	13.8	-13.6	75.2*	20.6
O=C(N/N=C/c1coc2ccc(Cl)cc2c1=O)c1ccc(O)cc1	-9.9	25.4	15.9	12.2	69.5*	51.0*	16.4
O=C(Nc1ccc(NC(=O)c2ccccn2)cc1)C(=O)Nc1ccc2c(c1)OCCO2	-47.1	-5.3	-16.0	-14.8	-36.0	55.4*	11.4
O=S(=O)(c1ccc(Cl)cc1)c1nc(-c2ccccc2F)oc1NCCCN1CCOCC1	5.0	1.5	9.6	-10.4	-11.9	-4.6	.
Cc1cc(C)c(O)c(CN(C)Cc2cc(Cl)cc(Cl)c2O)c1	-27.1	47.4	39.0	15.9	13.9	60.3*	74.8*
CS(=O)(=O)c1ccc(Cl)c(NC(=O)CCCSc2ccccc2)c1	9.5	-8.1	-3.2	5.2	-3.1	-2.4	.
COc1cccc(-c2ccc3ncnc(N(C)Cc4ccco4)c3c2)c1	-11.4	-23.4	6.0	5.6	36.8	48.6	.
COc1nc(N/N=C/c2ccc(-c3ccccc3[N+](=O)[O-])o2)nc(N2CCOCC2)n1	-11.3	-38.2	-69.5	-210.6	0.9	19.6	.
O=C(CCc1ccccc1)N=C1SC2CS(=O)(=O)CC2N1Cc1ccccc1 (stereo not drawn)	-9.1	-9.4	6.7	2.3	-1.3	50.2*	22.3
COc1cc(OC)cc(-n2nnnc2SCC(=O)N2CCCC2)c1	1.3	12.0	21.2	-10.5	2.8	-10.9	.
Cc1ccc(NC(=O)c2ccc(CSc3nccc(C)n3)cc2)cc1	2.6	-13.4	-41.8	-92.4	3.5	-5.1	.
O=c1[nH]c(C2CCN(S(=O)(=O)c3ccc4c(c3)OCCO4)CC2)nc2c1nnn2Cc1c(F)cccc1Cl	-0.1	23.7	55.6*	22.3	54.8*	68.1*	81.6*
SMILES	KKLEB tox	TROY NFkB inh	Peg3 promoter	HIF-2a inh	TWEAK-Fn14 inh	CF NFkB inh	CF NFkB inh conf
Cc1csc(SCC(=O)c2cc(C)n(Cc3cccs3)c2C)n1	-44.4	12.1	27.7	38.2	-10.9	-6.7	.
C=C1C(=O)[C@]23C[C@H]1CC[C@H]2[C@]1(C)[C@@H](OC(C)=O)CC[C@@](C)(C(=O)O)[C@H]1C[C@@H]3OC(C)=O	0.6	-14.6	33.4	-26.2	45.9	62.4*	16.7
Cc1ccc(C(=O)C(OC(=O)CNS(=O)(=O)c2ccccc2)c2ccccc2)cc1 (stereo not drawn)	18.7	12.6	6.1	-4.5	12.4	14.7	.
CC(=O)OCC(=O)[C@@]12OC(C)(C)O[C@@H]1CC1C3C[C@H](F)C4=CC(=O)C=CC4(C)[C@@]3(F)C(O)CC12C (stereo partly drawn)	1.9	8.7	4.3	25.7	-19.8	72.8*	37.5
Cn1cnnc1Sc1ccc(/C=C/C(=O)c2ccc(O)cc2)cc1[N+](=O)[O-]	-2.4	27.3	109.7*	35.9	90.2*	59.1*	-91.1
CCN1CCN(CC(=O)Nc2nc3ccc(OC)cc3s2)CC1	-6.0	-16.2	11.2	-11.2	16.8	7.7	.
O=C(OC1CCOC1=O)c1cncc(Br)c1 (stereo not drawn)	-0.6	-3.9	-19.1	12.6	5.3	-1.2	.
Cc1ccc(NC(=O)/C=C/c2ccco2)nc1	-37.9	-35.4	-131.5	-150.6	40.2	65.1*	73.3*
CCOC(=O)C1(NC(=O)C2(NC(=O)CN3C(=O)c4ccccc4C3=O)CCCC2)CCCC1	-2.2	-9.5	8.7	-4.2	23.6	3.3	.
O=c1cc(C(F)(F)F)[nH]c2c(C(F)(F)F)cccc12	-1.6	57.8*	23.7	-2.6	61.1*	56.7*	0.9
Nc1nccc(-c2ccc(-n3cnc4ccccc43)cc2)n1	-9.4	25.9	-126.7	-140.2	52.8*	76.7*	80.2*
c1ccc(Nc2nc(-c3ccccn3)cs2)cc1	0.4	34.8	-283.6	-218.4	44.8	-9.7	.
O=C(NCCc1c[nH]c2ccccc12)C(=O)NCC(c1ccco1)N1CCN(c2ccc(F)cc2)CC1 (stereo not drawn)	-47.9	1.1	25.8	21.1	-0.6	51.2*	-17.4
O=C(CC12CC3CC(CC(C3)C1)C2)Nc1nncs1	-5.0	11.7	36.3	18.9	-22.9	50.4*	60.8*
CCCCC(=O)/C=C/n1c(=S)oc2ccccc21	-36.3	41.8	100.6*	-43.3	95.6*	90.2*	-142.9
CSc1ncc(Cl)c(C(=O)Nc2cccc3ccccc23)n1	-5.0	8.4	9.3	-1.0	-15.1	9.8	.

From PubChem
